The whole screen tested about 91,000 compounds, of which about 290 (0.32%) were called active. Roughly 7% stayed inconclusive and do not appear here. The sample as a whole holds a higher share of actives than the screen did. A number with no mark means an inactive call. The call rests on the fitted dose curve; in most records, active means well fitted inhibition curve with a large enough effect; inconclusive means small, poorly fitted or top-dose-only effect; inactive means no such curve, though single readings can be large or run the other way.
Target: Single-stranded DNA cytosine deaminase (Homo sapiens) (UniProt Q9GZX7)
Test: Primary qHTS assay for inhibitors of Activation Induced Cytidine Deaminase (AID): AID signal; further: nearly all actives have a fitted effect of over 25% in size
Conditions: AID deamination FRET fluorescence, UDG-coupled, 4 h; series mostly up to 115 µM; activity change, negative = inhibition: at the top concentration
Excerpt: Assay Provider (PI) Patricia Gearhart Ph.D.
National Institute on Aging
National Institute of Health (NIH), Bethesda, MD
Assay Provider (PI) Rahul Kohli Ph.D.
Perelman School of Medicine
University of Pennsylvania, Philadelphia, PA
Activation-Induced Deaminase (AID) is a cytosine deaminase which converts cytosine into uracil within stretches of ssDNA. The presence of uracil in DNA initiates a cascade of mutagenic DNA repair to introduce point mutations and DNA double strand breaks. Specific targeting of AID to the immunoglobulin heavy chain loci (Igh) promotes mutagenesis in the antibody variable region for somatic hypermutation (SHM) or switch regions leading to class switch recombination (CSR). However, AID also plays a role in accumulating unnecessary mutations across the genome. Mis-targeting of AID results in the initiation of tumor development and leads to greater drug resistance among cancer cells when continually expressed. To identify an AID inhibitor, a small molecule library will be screened in collaboration with NCATS core facility at NIH. To confirm biological function, inhibitors will be examined in an in vitro murine B-cell activation assay and subsequent secondary validation screens. Top molecules will be further screened to identify inhibitory efficacy against a wild type primary splenocytes assay. Using these approaches, we hope to identify a small molecule with great efficacy and low toxicity for use as a molecular probe to further characterize AID's intricacies, or even as a therapeutic.
A FRET based analysis of cytosine deamination, was developed to identify potential inhibitors of AID catalytic activity. This screen has two signal output, Read 1 evaluates the AID inhibition response. The second readout (Read 2) evaluates UDG response and is uses as a counterscreen to exclude false positive inhibitors. Inhibition in AID and inactivity in the UDG signal is the desired outcome for this assay.
SEQUENCE No. (e.g., 1, 2, 3, etc.); […] (e.g., Cells, Incubation, Reagent, etc.); VALUE; DESCRIPTION
1a; Reagent; 3 uL; [4/3x] 1 uM AID/2.67 U/mL UDG
1b; Reagent; 3 uL; 2 U/mL UDG
1c; Reagent; 3 uL; 1 uM AID
2a; Compound; 46 nL; Follow-up plates (0.64 uM - 10 mM)
2b; Control; 46 nL; ATA ([…] - 10 mM)
3; Time; 10 min; incubation at room temperature
5; Time; 4 hr; incubation at room temperature
6; Reagent; 4 uL; [2x] 250 mM NaOH
7; Time; 15 sec; centrifuge at 1000 rpm
8; Time; 30 min; incubation at room temperature
9a; Detection; fluorescence (Read 1: AID); EnVision (PerkinElmer) plate reader, 540 excitation and 590 emission filters
9b; Detection; fluorescence (Read 2: UDG); EnVision (PerkinElmer) plate reader, 560 excitation and 665 emission filters
NOTES (numbers refer to sequence above)
1a; Reagents were dispensed in a medium-binding black solid-bottom Greiner plates (789176F) using a BioRptr liquid dispenser. Dispense 3 uL of [4/3x] 1 uM AID (provided by Kohli lab) and [4/3x] 2 U/mL UDG (NEB M0280L) into columns 1, 2, 5 to 48.
1b; Dispense 3 uL of [4/3x] 2 U/mL UDG into column 3.
1c; Dispense 3 uL of [4/3x] 1 uM AID into column 4.
2a; Compound (7-points [uM] (0.64; 3.2; 16; 80; 400; 2,000; 10,000; 20,000) double pin-transferred (Dip Factor = 2) using the Kalypsys (Wako USA) pintool equipped with a 1536 pinhead for a final concentration range of 7.32 nM - 114 uM.
2b; 10 mM Aurintricarboxylic Acid (Sigma A1895) (ATA, 8-point, n = 2, 1:2.5 dilution in column 2) double pin-transferred (Dip Factor = 2) using the Kalypsys (Wako USA) pintool equipped with a 1536 pinhead for a [final] range of 186 nM - 114 uM.
3; Room temperature incubation.
4; Dispense 1 uL of substrate mixture from the Kohli lab [4x] […] DJC20 and [4x] 250 nM DJC23 into columns 1 to 48 .
5; Room temperature incubation.
6; Dispense 4 uL of substrate mixture [2x] 250 mM NaOH into columns 1 to 48.
7; Centrifugation step to remove bubbles.
8; Room temperature incubation
9a; Fluorescence signal (column label AID) was read using the EnVision plate reader. […]
On the % scale 0 is the no-effect control and ±100 the full control effect; potency means the concentration at half of the fitted maximal effect.

Chain of Single-stranded DNA cytosine deaminase (Homo sapiens) (Q9GZX7 whole entry, looked up): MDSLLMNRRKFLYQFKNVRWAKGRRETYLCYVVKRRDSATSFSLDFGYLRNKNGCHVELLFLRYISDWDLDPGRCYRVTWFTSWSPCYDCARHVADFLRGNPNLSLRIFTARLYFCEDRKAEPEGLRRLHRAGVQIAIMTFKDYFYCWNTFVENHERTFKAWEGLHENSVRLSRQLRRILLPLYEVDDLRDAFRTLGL

| SMILES | activity change, negative = inhibition [%] | Potency |
| --- | --- | --- |
| COc1ccc(S(=O)(=O)N2CCc3c(c(-c4nnc(SC)n4C)nn3C)C2)cc1 | -13.2 |  |
| Nc1nnnn1Cc1nnc(SCc2ccc(F)cc2)n1-c1ccccc1 | -7.07 |  |
| Cc1ccc(-n2c(=O)c3sccc3n(CC(=O)N3CCCCC3C)c2=O)cc1C (stereo not drawn) | -1.29 |  |
| C=CCn1c(SCC(=O)Nc2ccccc2)nc2c1c(=O)n(C)c(=O)n2C | -4.76 |  |
| Cc1nn(C)c2c(=O)n(CC(=O)NCc3ccccc3)ccc12 | -12.6 |  |
| COc1ccc(C2Nc3ccccc3C(=O)N2c2ccc(C)cc2)cc1CN1CCOCC1 (stereo not drawn) | 0.31 |  |
| COc1ccc(-c2cc3c(=O)n(CC(=O)NCc4cccc(Br)c4)ncn3n2)cc1 | -2.07 |  |
| CCc1ccc(-c2csc(/C(C#N)=C\Nc3ccccc3C)n2)cc1 | -2.89 |  |
| CCCNC(=O)C1CCC(Cn2c(=O)c3sccc3n(Cc3ccccc3F)c2=O)CC1 (stereo not drawn) | -24.2 |  |
| CNc1snc(C)c1C(=O)N(C)CCOc1ccccc1C | 4.47 |  |
| COc1cc(C(=O)NC2CCOC2=O)cc(OC)c1OC (stereo not drawn) | -0.451 |  |
| C=CCn1c(Oc2ccc(F)cc2)nc2c1c(=O)n(C)c(=O)n2C | -10 |  |
| CCCCCCCCS(=O)(=O)CCCCCCC(=O)O | -5.95 |  |
| CCn1nc(C)cc1-c1nn2c(-c3cccc(Cl)c3Cl)nnc2s1 | -5.05 |  |
| Cc1n[nH]c(=O)c2c(NC(=O)CSc3nnc(C4CC4)n3Cc3ccccc3)oc(C)c12 | 11.5 |  |
| O=C(O)CC(NC(=O)Cc1cccc(F)c1)c1ccc(F)cc1 (stereo not drawn) | -2.56 |  |
| COc1ccccc1Nc1c2c(nc3ccc(NC(=O)/C=C/c4cc(OC)c(OC)c(OC)c4)cc13)CCCC2 |  | 44.7 µM (active) |
| CC(=O)c1c(C)[nH]c(C(=O)C(C)SCc2ccc(Cl)cc2)c1C (stereo not drawn) | -4.65 |  |
| O=C(c1ccc(Cl)cc1Cl)N(C1CCCCC1)C1CCCCC1 | -9.19 |  |
| C=CCn1c(NCCCOCC)nc2c1c(=O)[nH]c(=O)n2C | -13.2 |  |
| COc1ccc(OC)c(-n2cnc3c2NC(=O)CC3c2ccsc2)c1 (stereo not drawn) | 24.8 |  |
| Cc1cc2nc(CSc3nc4ccc(NC(=O)CCC5CCCC5)cc4s3)cc(=O)n2o1 | 6.43 |  |
| Cc1ccc(C)c(C(C)NC(=S)NCc2ccc(Cl)cc2)c1 (stereo not drawn) | -11.9 |  |
| CSc1ccc(C)c(C(=O)NCC2CC2)c1 | -3.38 |  |
| COc1ccc(Cn2cc(C(=O)c3ccc(C)cc3)c(=O)c3cc(OC)c(OC)cc32)cc1 |  | 44.7 µM (active) |
| CCCCn1c(CNC(=O)C23CC4CC(CC(C4)C2)C3)nnc1SCC(=O)Nc1ccc(C)cc1 |  | 44.7 µM (active) |
| O=C(NC(CCCc1ccccc1)c1ccccc1)c1ccc[n+]([O-])c1 (stereo not drawn) | -7.86 |  |

| SMILES | activity change, negative = inhibition [%] | Potency |
| --- | --- | --- |
| COc1ccc(NC(=O)Cc2ccc3c(c2)OCCO3)cn1 | 4.51 |  |
| Cc1nn(-c2ncnc3nc[nH]c23)c2c1C(c1cccc(F)c1)CC(=O)N2 (stereo not drawn) | -20.6 |  |
| Cc1cn[nH]c1C#N | 4.84 |  |
| Cc1c(Cl)cccc1NC(=O)C1CCCN(c2ncnc3onc(C)c23)C1 (stereo not drawn) | 1.15 |  |
| Cc1noc(C)c1COc1cccc(C(=O)Nc2ccc(S(=O)(=O)NCc3ccco3)cc2)c1 | -5.53 |  |
| COc1ccc(CC(=O)N2CC(=O)Nc3ccc(Br)cc3C2c2ccc(F)cc2)cc1OC (stereo not drawn) | -20.9 |  |
| COc1ccc(CNC(=O)/C=C/c2ccc(C)cc2)cc1 | -7.12 |  |
| Cc1c(F)cccc1NC(=O)C12CC3CC(CC(C3)C1)C2 | -16.2 |  |
| CCCn1c2ccccc2c2cnn(CC(=O)N(CC)c3cc(C)ccc3C)c(=O)c21 |  | 35.5 µM (active) |
| O=S1(=O)C=CC(N(Cc2ccccc2)Cc2ccccc2F)C1 (stereo not drawn) | -15.4 |  |
| O=C1CCCc2nccc(-c3ccc(Cl)cc3)c21 | -2.16 |  |
| Cc1nc2nc(SCC(=O)c3ccccc3)[nH]c2cc1Br | -8.97 |  |
| CCCn1c2ccccc2c2cnn(CC(=O)N3CCCC(C(=O)OCC)C3)c(=O)c21 (stereo not drawn) | -20.2 |  |
| O=C(Nc1ccc(C(F)(F)C(F)(F)C(F)(F)F)oc1=O)c1ccccc1 | -2.06 |  |
| CCOC(=O)C1CCN(C(=O)COC(=O)c2cn(-c3ccccc3)nc2-c2ccc(Cl)cc2)CC1 | -1.08 |  |
| COC(=O)c1ccc(NC(=O)c2noc3c2COc2ccc(C)cc2-3)cc1 | 1.38 |  |
| Cc1ccc2[nH]c(=O)c(-c3noc(CCCC(=O)NC4CCCCC4)n3)cc2c1 | 11 |  |
| Cc1ccccc1NC(=O)c1cc2c(=O)n3cccc(C)c3nc2n1Cc1ccccc1 | -5.68 |  |
| Cc1ccc(CN2CCC(CNC(=O)c3cnn(-c4ccc(C)cc4)c3C3CCN(C(=O)OC(C)(C)C)CC3)CC2)cc1 | -21.8 |  |
| O=C(NC1CC1)c1cc(-c2ccc(Cl)cc2)nc2ccccc12 | -3.94 |  |
| COC(=O)C(C)(NC(=O)CCC(=O)c1ccccc1)c1ccccc1 (stereo not drawn) | -8.13 |  |
| Cc1cccc(C)c1-n1ncc(C(=O)NCCCN2CCCCC2)c1C1CCN(C(=O)OC(C)(C)C)CC1 | -19.3 |  |
| C(#CCN1CCCCC1)COC(c1ccccc1)c1ccccc1 | -6.93 |  |
| Cc1ccc(Nc2c3c(nc4ccccc24)CCC3)cc1 | -5.61 |  |
| O=C(COC(=O)CC12CC3CC(CC(C3)C1)C2)Nc1ccc([N+](=O)[O-])cc1C(F)(F)F | -2.15 |  |
| O=[N+]([O-])/C=C/c1ccc(-c2ccccc2)o1 | -1.14 |  |
